FLuc counter = qHTS profiling assay for firefly luciferase inhibitor/activator using purifed enzyme and Km concentrations of substrates (counterscreen for miR-21 project); Luciferin 4-monooxygenase (Photinus pyralis), P08659; purified FLuc, Km substrates, luminescence inhibition; Potency, µM (titrated, usually from 57.5 µM), for the others: at the highest dose activity change, negative = inhibition, usual class: inhibitors; 360,000 compounds, 6.9% hits; AID 588342, 2011;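 also: plate controls were vehicle for no effect and reference inhibitor for full effect; nearly all actives have a fitted effect of over 55% in size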
Target sequence (P08659 whole entry, looked up): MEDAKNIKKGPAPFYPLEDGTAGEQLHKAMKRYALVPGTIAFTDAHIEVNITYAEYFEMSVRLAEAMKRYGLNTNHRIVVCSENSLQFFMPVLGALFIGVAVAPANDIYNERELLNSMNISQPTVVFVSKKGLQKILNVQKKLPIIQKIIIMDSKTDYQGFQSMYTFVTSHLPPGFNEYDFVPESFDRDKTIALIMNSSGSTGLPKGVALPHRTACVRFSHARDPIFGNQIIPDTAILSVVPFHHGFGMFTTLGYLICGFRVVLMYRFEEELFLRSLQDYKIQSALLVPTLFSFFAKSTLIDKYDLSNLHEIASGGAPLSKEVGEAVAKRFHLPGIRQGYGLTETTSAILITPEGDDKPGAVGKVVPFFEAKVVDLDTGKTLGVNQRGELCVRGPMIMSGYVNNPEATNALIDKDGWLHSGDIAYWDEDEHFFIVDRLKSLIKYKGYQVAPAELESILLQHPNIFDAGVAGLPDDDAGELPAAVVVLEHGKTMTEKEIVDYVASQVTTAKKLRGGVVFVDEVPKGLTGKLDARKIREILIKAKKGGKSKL
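Purified P. pyralis luciferase (10nM final) with 10uM D-luciferin and 10uM ATP (Km levels) in 50mM Tris acetate pH 7.5, 10mM Mg acetate, 0.01% Tween-20, 0.05% BSA; qHTS 6-point titration, ~60 µM downward; luminescence read.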
SMN2 splice enh = qHTS Assay for Enhancers of SMN2 Splice Variant Expression; HEK293 SMN2-luciferase splicing reporter, luminescence, 30-36 h; 210,000 compounds, 2.8% hits; AID 1458, 2008; Potency, µM (titrated, usually from 46.1 µM), for inactives: at the highest dose activity change, positive = activation, actives largely listed as activators; also: % of control where 0% means no effect; nearly all actives have a fitted effect of over 55% in size
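HEK293 cells carry an SMN2 […]–luciferase reporter in which exon 7 inclusion puts luciferase in frame. Cells were plated 10-12 h before compound addition, then incubated 30-36 h at 37C. ONE-Glo luminescence was read; sodium butyrate at 4.5 mM final served as control.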
ELG1 genotoxic = qHTS screen for small molecules that induce genotoxicity in human embryonic kidney (HEK293T) cells expressing luciferase-tagged ELG1. HEK293T ELG1-luciferase reporter, luminescence, 16 h. Potency, µM (titrated, usually from 46 µM), for inactives: at the top dose activity change, positive = activation, actives largely listed as activators. 330,000 compounds, 1.3% hits. AID 504466, 2011; also: % of control where 0% means no effect; nearly all actives have a fitted effect of over 60% in size
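Quantitative HTS format in 1536-well plates. HEK293T ELG1-luciferase reporter cells receive test compound and are incubated 16 hr at 37 °C, 5% CO2; ONE-Glo added, 30 min room temperature, then luminescence read.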
Rab9 promoter act = qHTS Assay for Rab9 Promoter Activators. Huh7 Rab9 promoter-luciferase reporter, luminescence, 24 h. Potency, µM (doses to about 9.22 µM), without a hit: top-dose activation, negative = inhibition, actives largely listed as activators. 320,000 compounds, 2.8% hits. AID 485297, 2010; also: % of control where 0% means no effect; nearly all actives have a fitted effect of over 60% in size
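Huh7 reporter line, Rab9 promoter upstream of luciferase. Compound exposure 24 h at 37 °C in reduced-serum medium with 10% FBS. Read-out: luminescence.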
NPC1 promoter act = qHTS Assay for NPC1 Promoter Activators. Potency, µM (doses to about 9.22 µM), without a hit: at the top dose activation, usual class: activators. AID 485313, 2010. 320,000 compounds, 2.4% hits. Huh7 NPC1 promoter luciferase reporter, 24 h; also: % of control where 0% means no effect; nearly all actives have a fitted effect of over 60% in size
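Huh7 cells stably carrying NPC1 promoter–luciferase, plated in Opti-MEM with 10% FBS for 2 h, were exposed to compound in DMSO for 24 h at 37 °C; luciferase reagent was added for 10 min and luminescence read.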
Active calls of the source: *; ? = inconclusive; . = not tested or not shown; [ ] = remark or other dose. The list is not random: actives were taken first. Their share in the collection is about 7.4%. Calls follow the shape of the dose curve; as a rule, active = well fitted curve in the direction sought with a large enough effect; inconclusive = small, poorly fitted or top-dose-only effect, or another doubt; inactive = no such curve, though single readings can be large; an effect the other way counts as inactive or inconclusive. Potency is read from the fitted curve at half-maximal effect.

SMILES	FLuc counter	SMN2 splice enh	ELG1 genotoxic	Rab9 promoter act	NPC1 promoter act
Cc1ccccc1OCc1nnc(SCC(=O)Nc2ccc3c(c2)OCO3)n1C	1%	-10%	16%	-5%	-3%
CCOC(=O)Cc1csc(NC(=O)COc2ccc(C)c(C)c2)n1	?	.	?	30%	16%
COc1ccc2c(c1)CC/C2=N\OC(=O)c1cccc(C)c1	1.5µM*	11%	?	?	3.5µM*
CCOc1cc(/C=N/NC(=O)c2ccccn2)ccc1OC(=O)c1cccs1	?	.	?	8%	18%
O=C(CC1Nc2ccccc2NC1=O)c1ccccc1 (stereo not drawn)	3µM*	13µM*	9.2µM*	2.5µM*	?
COc1ccc(C(=O)Nc2nc3nccc(-c4ccccc4)n3n2)cc1	9.5µM*	-25%	-3%	1%	-3%
CCOC(=O)/C(C#N)=C1\C(=O)N(Cc2ccccc2)c2ccccc21	?	.	-5%	-1%	-3%
COc1ccc(/C(N)=N/OC(=O)c2cccs2)cc1OC	5%	.	3%	-11%	-7%
CCOc1ccc(CNC(=O)c2ccc3c(c2)nc2n3CCCCC2)cc1	12µM*	.	.	.	.
O=C(/C=C/Sc1ccccc1)c1ccccc1	0.43µM*	15%	?	13%	2%
C(=C\c1ccco1)/c1ccc2ccccc2n1	1.2µM*	.	?	4µM*	?
Cc1cc(N2CCOCC2)nc2ccc(NC(=O)CCC(=O)N3CCN(c4ccccc4)CC3)cc12	12µM*	.	9%	30%	?
COc1ccc(CCNc2ccc(N3C(=O)CC(C)C3=O)cc2[N+](=O)[O-])cc1OC (stereo not drawn)	-11%	-72%	-4%	-27%	-24%
O=C(/C=C/c1ccccc1)c1ccc2c(c1)OCO2	2.1µM*	.	?	?	?
CCCC(=O)Nc1ccc(C(=O)COC(=O)C2CC2C)cc1 (stereo not drawn)	1.7µM*	.	16%	1.4µM*	2µM*
COC(=O)c1cc(C)sc1NC(=O)CN1CCN(C(=O)C2CCCO2)CC1 (stereo not drawn)	0.85µM*	.	-20%	-43%	-39%
O=C(NC1CCN(C(=O)c2cccs2)CC1)c1ccccc1	0%	.	0%	-4%	2%
O=C(NCC(c1cccnc1)N1CCN(c2ccccc2F)CC1)c1ccc(F)cc1 (stereo not drawn)	-1%	.	.	.	.
COc1ccc(Cn2c(SCc3ccc(C(=O)NCCc4ccccc4)cc3)nc3cccnc32)cc1	-16%	-8%	.	.	.
OCC1CCCN(C(=S)Nc2ccc(OC(F)F)cc2)C1 (stereo not drawn)	17µM*	.	?	29%	26%
COc1ccc(/C=C/C(=O)N2CCC(c3nc4ccccc4o3)CC2)cc1	19µM*	.	.	.	.
CC(C)CN(CCCNC(=O)c1cc(=O)[nH]c2ccc(S(=O)(=O)N3CCCCCC3)cc12)CC(C)C	2%	.	.	.	.
COc1ccc(C(=O)CC2(O)C(=O)N(Cc3cccc(C(F)(F)F)c3)c3ccccc32)cc1 (stereo not drawn)	0%	-44%	.	.	.
COc1ccc(Nc2oc(-c3cccs3)nc2C#N)cc1	4.8µM*	?	?	3.2µM*	?
Cn1cccc1CC(=O)NNC(=S)NC(=O)c1ccccc1Br	-7%	-10%	-4%	-2%	-4%
SMILES	FLuc counter	SMN2 splice enh	ELG1 genotoxic	Rab9 promoter act	NPC1 promoter act
CCCCCNC(=O)c1ccc2c(=O)[nH]c3c(C(=O)NCC4CCCO4)sc(=S)n3c2c1 (stereo not drawn)	?	20%	-12%	-2%	-1%
O=C(O)c1ccc(-c2ccc(Cl)cc2Cl)o1	?	-7%	12%	18%	1%
Cc1ccccc1-c1nnc(SCc2ccccc2F)o1	1.9µM*	13µM*	?	3.5µM*	3.2µM*
CCOC(=O)c1cccc(NC(=O)c2sc3nc[nH]c(=O)c3c2C)c1	15µM*	.	.	.	.
Cc1ccc(NC(=O)COc2ccccc2C(=O)Nc2ccccc2)cc1Cl	?	-9%[1.84 µM]	1%	-3%	4%
COc1ccc(C(=O)NCc2nnc(SCC(=O)Nc3nc4ccc(C)cc4s3)o2)cc1OC	?	?	?	11%	14%
C/C=C1/C(=O)C[C@H]2[C@@H]3CCC4=CC(=O)CC[C@]4(C)[C@H]3CC[C@]12C	.	-40%	.	.	.
Cc1[nH]c(C)c(S(=O)(=O)N2CCCCC2C)c1C(=O)N1CCCC1 (stereo not drawn)	0%	.	2%	-12%	0%
CCCOC(=O)c1ccc(OCC(O)Cn2c(C)nc3ccccc32)cc1 (stereo not drawn)	3%	-88%	10µM*	-31%	-22%
CCOc1ccc(N2CC(C(=O)Nc3cc(OCC)c(N4CCOCC4)cc3OCC)CC2=O)cc1 (stereo not drawn)	-2%	.	1%	-2%	0%
Nc1nc(Nc2ccccc2)sc1C(=O)c1ccccc1	19µM*	.	-3%	?	2.5µM*
COc1ccccc1C1CCN(c2cc(O)ccc2[N+](=O)[O-])CC1	-15%	.	-3%	-7%	1%
CCC(CO)Nc1ncnc2c1cnn2-c1ccc(Cl)cc1 (stereo not drawn)	1.7µM*	?	?	0.32µM*	0.45µM*
Cc1cc(N)ccc1N=Nc1c(C)n(C)n(-c2ccccc2)c1=O	?	-4%[1.84 µM]	?	?	26%
C[C@H](NC(=O)OC(C)(C)C)C(=O)N/N=C/c1cccc2nccnc12	5%	.	1%	-3%	1%
O=C(c1cccc(Cl)c1)N1CCN(c2ccc(N3CCOCC3)nn2)CC1	3%	.	3%	-1%	-3%
C=C(C)C(=O)C1CCCCC1	.	-1%	.	.	.
Cc1ccc(NC(=O)C(C)[n+]2ccccc2)cc1[N+](=O)[O-] (stereo not drawn)	3%	28µM*	1%	-4%	-1%
O=C(CSc1ccccn1)Nc1ccc2c(c1)CCC2	12µM*	.	?	?	17%
Oc1ccc(Nc2nc(-c3ccc(O)cc3)cs2)cc1	7.6µM*	22µM*	8.2µM*	-1%	1%
O=C(Nc1cccc(-c2nn[nH]n2)c1)c1csc2c1CCCC2	11µM*	.	3%	7%	12%
COc1ccc(C(=O)OCCc2cc3ccccc3c(=O)o2)cc1	?	.	7%	-9%	3%
COc1ccc(CC(=O)Nc2nnc(SCC(=O)NCc3ccco3)s2)cc1OC	-2%	4%	2%	-2%	-9%
O=[N+]([O-])c1ccccc1NCCOc1ccccc1	9.5µM*	?	?	?	?
Cc1[nH]c2ccc(C(=O)Nc3ccncc3)cc2c1C	17µM*	.	-2%	5%	-1%
Oc1ccc2ccccc2c1/C=N/c1nccs1	-7%	-10%	-4%	-5%	8%
COC(=O)[C@H](CC(C)C)NCc1cccc(CN[C@@H](CC(C)C)C(=O)OC)c1	1%	.	-2%	-2%	0%
Cc1ccc(S(=O)(=O)N2CCN(C(=O)COC(=O)/C=C/c3ccccc3[N+](=O)[O-])CC2)c(C)c1	6%	.	-2%	3%	9%
COc1cc(/C=C2\C(=O)N(CCC#N)N=C2C)ccc1OCC(=O)Nc1ccccc1	11µM*	16%	?	2%	2%
